From PubChem BioAssay (NCI) come the findings set out here.

This is part of a sample that, as a whole, favours compounds with a hit. Of some 83,000 tested, about 20% had one in any assay.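 Compound tested at a single concentration for 48 hours in 96-well plates; a percent growth value below 10 was scored as active.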 Values without a mark were called inactive. Active and inactive are the calls of the source.

Test systems include HCT-15 colon; HT29 colon; SNB-75 CNS; SNB-19 CNS; U251 CNS; PC-3 prostate; SK-MEL-5 melanoma; UACC-62 melanoma; LOX IMVI melanoma; SK-MEL-28 melanoma; SK-MEL-2 melanoma; EKVX NSCLC; UO-31 renal; TK-10 renal; ACHN renal; CAKI-1 renal; A498 renal; CCRF-CEM leukemia; MOLT-4 leukemia; SN12C renal.
Common to all, as to assay: NCI-60 one-dose screen, 48 h (100 = growth as untreated, 0 = no growth, -100 = all killed)
Holding throughout (conditions): 10 µM

For the compound `O=S(=O)(NCCO)c1ccc(OCCOc2ccc(S(=O)(=O)NCCO)cc2)cc1`, the growth was 103% with HCT-15 colon; 100% in the experiment with HT29 colon; 95% with SNB-75 CNS; 102% in the experiment with SNB-19 CNS; 93.7% in the experiment with U251 CNS; 89.1% in the experiment on PC-3 prostate. Also, the growth was 96.5% with SK-MEL-5 melanoma; 95.2% in the experiment with UACC-62 melanoma; 96.6% in the experiment with LOX IMVI melanoma; 105% in the experiment on SK-MEL-28 melanoma; 100% in the experiment on SK-MEL-2 melanoma; 99.1% in the experiment with EKVX NSCLC. Besides, the growth with UO-31 renal is 81.9%; in the experiment with TK-10 renal it was 99.5%; in the experiment on ACHN renal, 101%; with CAKI-1 renal, 94.2%; in the experiment on A498 renal, 86.1%; in the experiment with CCRF-CEM leukemia, 102%. Further, the growth with MOLT-4 leukemia is 99.6%.

Turning to `CCOC(=O)c1c(C(F)(F)F)n([O-])c2ccc(OC)cc2[n+]1=O`, the growth in the experiment on HCT-15 colon is 23.7%; with HT29 colon, 48.1%; with SNB-75 CNS it was 11.8%; in the experiment on SNB-19 CNS it was 25.8%; in the experiment on U251 CNS it was 26.6%; in the experiment with PC-3 prostate it was -3.79% (active). Besides, the growth in the experiment on SK-MEL-5 melanoma was -29.4% (active); in the experiment with UACC-62 melanoma, 22.8%; with LOX IMVI melanoma it was 31.2%; with SK-MEL-28 melanoma it was 60.8%; in the experiment with SK-MEL-2 melanoma, 46.4%; in the experiment with EKVX NSCLC it was 9.51% (active). Besides, the growth in the experiment with SN12C renal is 22.6%; in the experiment on TK-10 renal, 49.8%; in the experiment on ACHN renal it was 32.1%; in the experiment with A498 renal, 50.8%; in the experiment with CCRF-CEM leukemia it was 5.58% (active); with MOLT-4 leukemia, 5.77% (active).

On to `CNC(=S)Sc1ccc([N+](=O)[O-])cc1[N+](=O)[O-]`, for which the growth was 36.8% in the experiment with HCT-15 colon; 4.84% (active) in the experiment on HT29 colon; 88.1% in the experiment with SNB-75 CNS; 94.3% in the experiment with SNB-19 CNS; 72.5% in the experiment with U251 CNS; 84.4% in the experiment with PC-3 prostate. For the same compound, the growth is 44.8% in the experiment on SK-MEL-5 melanoma; 81.6% in the experiment with UACC-62 melanoma; 19.3% in the experiment with LOX IMVI melanoma; 66.1% in the experiment on SK-MEL-28 melanoma; 90.7% in the experiment with SK-MEL-2 melanoma; 72.1% in the experiment with EKVX NSCLC. Besides, the growth with UO-31 renal was 60.2%; in the experiment on TK-10 renal, 84.3%; in the experiment on ACHN renal, 37.3%; in the experiment on CAKI-1 renal it was 27%; in the experiment on A498 renal it was 80.6%; in the experiment with CCRF-CEM leukemia it was 12.7%. Moreover, in the experiment on MOLT-4 leukemia, the growth was 43.7%.

`CC(=O)OC1Oc2ccccc2-c2oc(=O)c(-c3cc(=O)oc4cc(O)ccc34)cc21` (centres undefined): the growth was 80.8% in the experiment with HCT-15 colon; 86.9% with HT29 colon; 76% in the experiment on SNB-75 CNS; 95% in the experiment on SNB-19 CNS; 89.6% in the experiment on U251 CNS; 75.9% in the experiment with PC-3 prostate. The growth is 80.1% with SK-MEL-5 melanoma; 84.9% in the experiment with UACC-62 melanoma; 83.8% in the experiment with LOX IMVI melanoma; 111% in the experiment on SK-MEL-28 melanoma; 87.3% in the experiment on SK-MEL-2 melanoma; 86.6% with EKVX NSCLC. The growth with SN12C renal was 95.6%; with TK-10 renal it was 82.5%; in the experiment on ACHN renal, 85.8%; in the experiment with CAKI-1 renal, 93.7%; in the experiment on A498 renal, 54.8%; in the experiment on CCRF-CEM leukemia it was 32.1%. Moreover, the growth in the experiment with MOLT-4 leukemia is 42.8%.

For `Cc1cc(O)c(C2=NN(c3ccc(S(N)(=O)=O)cc3)C(c3ccc(N(C)C)cc3)C2)c(C)c1Cl` (centres undefined), the growth is 80.5% in the experiment with HCT-15 colon; 52.7% with HT29 colon; 78.7% in the experiment with SNB-75 CNS; 107% in the experiment on SNB-19 CNS; 78.3% in the experiment with U251 CNS; 13.6% in the experiment on PC-3 prostate. Moreover, the growth in the experiment on SK-MEL-5 melanoma is 79.6%; in the experiment with UACC-62 melanoma it was 64.8%; with LOX IMVI melanoma it was 82.8%; with SK-MEL-28 melanoma it was 90.2%; in the experiment on SK-MEL-2 melanoma it was 92.5%; in the experiment on EKVX NSCLC it was 51.1%. Moreover, the growth in the experiment with SN12C renal was 74.8%; with ACHN renal it was 88.6%; with A498 renal, 74.3%; in the experiment with CCRF-CEM leukemia, 28%; with MOLT-4 leukemia, 27.3%.

As to `CCOC(=O)Nc1ccc2c(c1)C(=O)N(CCOC)c1ccccc1O2`, the growth in the experiment with HCT-15 colon was 26.1%; in the experiment on HT29 colon, 8.18% (active); in the experiment with SNB-75 CNS, 31.9%; with SNB-19 CNS, 54.5%; in the experiment with U251 CNS, 39.3%; in the experiment on PC-3 prostate it was 38.4%. For the same compound, the growth was 12.3% with SK-MEL-5 melanoma; 30.6% with UACC-62 melanoma; 38.7% with LOX IMVI melanoma; 62.9% with SK-MEL-28 melanoma; 39.9% in the experiment on SK-MEL-2 melanoma; 45.4% in the experiment on EKVX NSCLC. Besides, the growth in the experiment on UO-31 renal is 62.2%; in the experiment with TK-10 renal it was 58.7%; with ACHN renal it was 48.1%; in the experiment with CAKI-1 renal it was 38.7%; in the experiment on A498 renal, 4.67% (active); with CCRF-CEM leukemia, 20.6%. Besides, the growth in the experiment with MOLT-4 leukemia was 35%.

Consider `COc1ccc2oc(=O)cc(C3c4ccc([nH]4)C(c4cc(=O)oc5ccc(OC)cc45)c4ccc([nH]4)C(c4cc(=O)oc5ccc(OC)cc45)c4ccc([nH]4)C(c4cc(=O)oc5ccc(OC)cc45)c4ccc3[nH]4)c2c1` (centres undefined), for which the growth is -62.4% (active) in the experiment with HCT-15 colon; -41.5% (active) in the experiment with HT29 colon; 19.3% in the experiment on SNB-75 CNS; 26% in the experiment with SNB-19 CNS; 1.28% (active) with U251 CNS; 30.4% in the experiment on PC-3 prostate. The growth in the experiment on SK-MEL-5 melanoma is -4.6% (active); in the experiment with UACC-62 melanoma, -8.02% (active); in the experiment with LOX IMVI melanoma it was -60.4% (active); with SK-MEL-28 melanoma it was 1.37% (active); with SK-MEL-2 melanoma, 1.72% (active); in the experiment with EKVX NSCLC it was 27.8%. Moreover, the growth with UO-31 renal is -44.9% (active); in the experiment on TK-10 renal, -32.1% (active); with ACHN renal it was 1.03% (active); in the experiment on CAKI-1 renal, -22.1% (active); in the experiment with A498 renal, -17.4% (active); with CCRF-CEM leukemia, 0.0782% (active). The growth with MOLT-4 leukemia is -8.61% (active).

In the case of `CCc1cc2n(n1)-c1ncc(C(=O)OC)cc1Oc1ccccc1-2`, the growth in the experiment with HCT-15 colon was 96.7%; with HT29 colon, 112%; in the experiment on SNB-75 CNS, 89.4%; in the experiment on SNB-19 CNS it was 109%; in the experiment with U251 CNS, 94.4%; in the experiment on PC-3 prostate, 97.5%. Also, the growth with SK-MEL-5 melanoma is 96.2%; in the experiment with UACC-62 melanoma, 102%; with LOX IMVI melanoma it was 96.8%; in the experiment on SK-MEL-28 melanoma, 120%; in the experiment on SK-MEL-2 melanoma, 106%; with EKVX NSCLC it was 98.5%. The growth in the experiment on UO-31 renal was 88.8%; in the experiment with TK-10 renal, 96.1%; in the experiment with ACHN renal, 108%; with CAKI-1 renal it was 94%; with A498 renal, 101%; with CCRF-CEM leukemia, 95.2%. For the same compound, in the experiment on MOLT-4 leukemia, the growth is 95%.
